# Results: PubChem BioAssay (NCATS)
# Inconclusive results are not listed. Active and inactive are the calls of the source. Calls come from the whole dose curve; as a rule, active = well fitted cell-killing curve with a large enough effect; inconclusive = small, poorly fitted or top-dose-only effect, or effect the other way; inactive = flat fitted curve, though single readings scatter.
# Test system: Tov-21-G
# Experiment: Primary qHTS to identify gynecologic anti-cancer compounds using libraries of approved drugs and bioactive compounds (AID 1345084); note: nearly all actives have a fitted effect of over 55% in size
# Conditions: Gynecologic cancer cell panel viability, ATPlite luminescence, 48 h; series mostly up to 57.5 µM; activity change, negative = cytotoxicity: at the top concentration
# Outline: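 Cells, 1,000 per well, plated 16 h, then exposed 48 h at 37 C to compounds. Viability by ATPlite luminescence after 15 min at room temperature.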
# % is set by controls: 0 for no effect and ±100 for the full control effect.
Compound,"activity change, negative = cytotoxicity",Potency
C[C@@H]1O[C@@H](OC[C@H]2O[C@@H](OCCc3ccccc3)[C@H](O)[C@@H](O)[C@@H]2O)[C@H](O)[C@H](O)[C@H]1O,-12.4% [at 25.3 µM] (inactive),–
CCN[C@@H]1C[C@H](N)[C@@H](O[C@H]2OC(CN)=CC[C@H]2N)[C@H](O)[C@H]1O[C@H]1OC[C@](C)(O)[C@H](NC)[C@H]1O,–,inactive
CC(CO[C@@H]1O[C@H](COC(=O)/C=C/c2ccc(O)c(O)c2)[C@@H](O)[C@H](O)[C@H]1O)C1(O)COC(=O)C1 (some centres not stated),0.926% [at 25.3 µM] (inactive),–
Oc1ccc([C@H]2COc3cc(O)ccc3C2)cc1,0.295% (inactive),–
Cc1nnc(C(C)C)n1C1CC2CCC(C1)N2CCC(NC(=O)C1CCC(F)(F)CC1)c1ccccc1 (configuration not stated),7.93% (inactive),–
CC1(C)CCC[C@@]2(C)[C@H]1[C@H](O)C=C1COC(=O)[C@@]12O,0.318% (inactive),–
O=C1[C@H](O[C@@H]2O[C@H](CO)[C@@H](O)[C@H](O)[C@H]2O)Oc2ccccc2N1O,0.679% [at 38.5 µM] (inactive),–
COC(=O)[C@H](OC(C)=O)[C@H]1C(C)(C)C(=O)[C@H]2CC3=C4CC(=O)O[C@@H](c5ccoc5)[C@]4(C)CCC3[C@@]1(C)C2=O (some centres not stated),2.68% [at 25.3 µM] (inactive),–
CCCCN(CCCC)C(=O)CN1C[C@H](c2ccc3c(c2)OCO3)[C@@H](C(=O)O)[C@@H]1c1ccc(OC)cc1,10.7% (inactive),–
C=C[C@](C)(CC/C=C(\C)C(=O)O)O[C@@H]1OC[C@H](O)[C@H](O)[C@H]1O,1.69% [at 38.5 µM] (inactive),–
COC(=O)C1=CO[C@@H](O[C@@H]2O[C@H](CO)[C@@H](O)[C@H](O)[C@H]2O)[C@@H]2[C@@H](C(=O)OC)[C@@H](O)C(O)[C@H]12 (some centres not stated),1.58% [at 25.3 µM] (inactive),–
O=C(O)Cc1nn(Cc2nc3cc(C(F)(F)F)ccc3s2)c(=O)c2nccnc12,-1.07% (inactive),–
